Compounds with a hit are over-represented: about 11% of the library has one in this group of screens.
JMJD2A Tudor inh = inhibitors of human JMJD2A Tudor domain; AID 504339; Potency, µM (highest dose often 114 µM), without a hit: at the highest dose activity change, negative = inhibition, usual class: inhibitors; AlphaScreen JMJD2A-Tudor / H3K4me3 peptide binding; O75164; hit rate 4.4% among 390,000; note: potency is the fitted concentration of half-maximal effect; % is set by controls: 0 for no effect and ±100 for the full control effect; nearly all actives have a fitted effect of over 50% in size
BAZ2B inh = blocks human BAZ2B; Potency, µM (titrated, usually from 114 µM), for inactives: top-dose activity change, negative = inhibition, usual class: inhibitors; Q9UIF8; AlphaScreen BAZ2B-H3K14Ac peptide displacement; AID 504333; hit rate 4.4% among 360,000; note: potency is the fitted concentration of half-maximal effect; % is set by controls: 0 for no effect and ±100 for the full control effect; nearly all actives have a fitted effect of over 60% in size
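Multi-concentration screen (max 110 uM) measuring displacement of acetylated histone H3 peptide from BAZ2B by AlphaScreen, using 50 nM protein, 50 nM peptide and 10 ug/mL streptavidin donor plus Ni-chelate acceptor beads.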
PI5P4Ka inh = PI5P4K alpha (human) kinase inhibition; max response, %; PI5P4Kalpha enzyme, ADP-Glo luminescence, 60 min; active compounds read low; hit rate 1.2% among 330,000; P48426; AID 652105; active = max response of -50% or lower; inconclusive = between -30% and -50%; inactive = -30% or higher; note: value at the top dose of about 77 µM; % is set by controls: 0 for no effect and ±100 for the full control effect
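ADP-Glo luminescence end-point after a 60 min room-temperature kinase reaction. PI5P4Kalpha and substrate in HEPES pH 7.4 buffer with EGTA, 0.1% CHAPS and 5% DMSO; ATP at 5 microM final.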
HP1b chromo inh = HP1-beta chromodomain-methylated histone interaction inhibition | AlphaScreen HP1-beta / biotin-H3K9me3 peptide binding | Potency, µM (top dose mostly 114 µM), for the others: at the top dose activity change, negative = inhibition, usual class: inhibitors | hit rate 0.56% among 390,000 | AID 540317; note: potency is the fitted concentration of half-maximal effect; nearly all actives have a fitted effect of over 70% in size
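AlphaScreen: HP1-beta (50 nM) preformed 30 min with biotin-H3(1-18)K9me3 peptide (50 nM) in PBS pH 7.4, 0.01% Tween-20. Compound added for 30 min at RT, then streptavidin donor/nickel chelate acceptor beads (10 ug/mL) for 30 min.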
G9a block = blocks human histone lysine methyltransferase G9a; Q96KQ7; G9a H3K9 monomethylation, AlphaScreen, 2 h; Potency, µM (doses to about 102 µM), for the others: at the top dose activity, negative = inhibition, most hits filed as inhibitors; hit rate 8.8% among 350,000; AID 504332; note: potency is the fitted concentration of half-maximal effect; % is set by controls: 0 for no effect and ±100 for the full control effect; nearly all actives have a fitted effect of over 75% in size
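Readings reflect AlphaScreen signal from monomethyl-H3K9 antibody detection. HMT at 20 nM; substrate b-H3K9 500 nM; cofactor SAM 20 uM; 2 h RT reaction; compounds tested as titrations in qHTS with 15 min preincubation.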
L3MBTL1 inh = blocks human L3MBTL1. AlphaScreen L3MBTL1–H3K9me1 peptide binding. Potency, µM (doses to about 57.1 µM), for the others: at the top dose activity, negative = inhibition, usual class: inhibitors. hit rate 0.66% among 230,000. AID 485360; note: potency is the fitted concentration of half-maximal effect; % is set by controls: 0 for no effect and ±100 for the full control effect; nearly all actives have a fitted effect of over 60% in size
Target sequence (Q9Y468 whole entry, looked up): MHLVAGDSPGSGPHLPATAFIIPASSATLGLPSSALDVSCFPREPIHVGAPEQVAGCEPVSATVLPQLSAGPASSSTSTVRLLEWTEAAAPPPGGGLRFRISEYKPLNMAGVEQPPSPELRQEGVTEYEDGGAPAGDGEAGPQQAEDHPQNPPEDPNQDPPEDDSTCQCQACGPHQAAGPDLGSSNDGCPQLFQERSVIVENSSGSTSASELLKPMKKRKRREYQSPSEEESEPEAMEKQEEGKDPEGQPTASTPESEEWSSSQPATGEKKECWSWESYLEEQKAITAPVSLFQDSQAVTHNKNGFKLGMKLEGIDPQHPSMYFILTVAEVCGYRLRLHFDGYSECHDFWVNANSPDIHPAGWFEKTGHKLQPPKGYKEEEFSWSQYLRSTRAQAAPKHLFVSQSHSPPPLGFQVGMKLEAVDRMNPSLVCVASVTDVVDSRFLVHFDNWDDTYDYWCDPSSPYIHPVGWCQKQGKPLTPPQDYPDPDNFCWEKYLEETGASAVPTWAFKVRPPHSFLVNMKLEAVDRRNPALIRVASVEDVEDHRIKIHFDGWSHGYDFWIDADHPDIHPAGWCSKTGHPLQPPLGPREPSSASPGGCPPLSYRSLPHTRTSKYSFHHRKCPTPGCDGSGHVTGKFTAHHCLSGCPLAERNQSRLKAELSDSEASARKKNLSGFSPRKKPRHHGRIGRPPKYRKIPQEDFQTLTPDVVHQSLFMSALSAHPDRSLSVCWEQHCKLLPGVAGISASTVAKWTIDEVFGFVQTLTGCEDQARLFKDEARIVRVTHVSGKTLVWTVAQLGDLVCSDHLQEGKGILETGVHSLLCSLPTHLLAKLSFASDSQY
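AlphaScreen assay: L3MBTL1 (50 nM final) was preincubated 30 min at room temperature with biotinylated H3(1-15)K9me1 peptide (75 nM final), then 30 min with library compounds; streptavidin donor and nickel chelate acceptor beads (10 ug/mL final) added, 30 min dark.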
Starred values were filed as active, the others as inactive; ? = inconclusive; nt = not tested or not shown; [ ] = dose if it differs, or a comment. Unless noted, calls come from the whole dose curve; as a rule, active = well fitted inhibition curve with a large enough effect; inconclusive = small, poorly fitted or top-dose-only effect; inactive = no such curve, though single readings can be large or run the other way.

SMILES | JMJD2A Tudor inh | BAZ2B inh | PI5P4Ka inh | HP1b chromo inh | G9a block | L3MBTL1 inh
Cc1c(-c2ccc(Cl)cc2)[n+](=O)c(-c2ccccc2)cn1[O-] | 5% | -12% | -4 | 43% | 0% | -1%
CCCCc1n[nH]c(=S)n1Cc1ccc(Cl)cc1 | ? | -12% | 1 | 19% | 3.5µM* | nt
COc1cccc(/C=C/C(=O)OCC(=O)NCCC2=CCCCC2)c1 | 8.9µM* | -29% | -65* | 21% | -2% | -4%[2.29 µM]
COC1C=CC23c4cc5c(cc4CN(CC2O)C3C1)OCO5 (stereo not given) | nt | nt | nt | nt | -25%[2.33 µM] | nt
O=C(CN1CCN(Cc2ccc(Cl)cc2)CC1)N/N=C/c1ccccc1F | -7% | -6% | 1 | 46% | 6% | 0%
CC1CCC/C(=C\Nc2ccc3c(c2)OCO3)C1=O (stereo not given) | 100µM* | ? | -16 | -10% | 8.9µM* | -1%
CC(C)=CCc1cc([C@@H]2CC(=O)c3ccc(O)c(CC=C(C)C)c3O2)ccc1O | ? | nt | -100* | 7% | nt | nt
COc1ccc(Br)cc1CN1C(=O)NC2(CCCCCC2)C1=O | -8% | 5% | 4 | 17% | 31% | nt
COc1ccccc1NC(=O)CCN1CCN(C)CC1 | -1% | 10% | -9 | 32% | 50µM* | ?
CCCS(=O)(=O)N1CC(=O)N(c2cccc(Cl)c2)C(C)(C(=O)NC2CCCCC2)C1 (stereo not given) | -10% | -1% | nt | 15% | 7%[59 µM] | nt
CN(C)c1ccc(C(CNC(=O)c2ccccc2F)c2c[nH]c3ccccc23)cc1 (stereo not given) | ? | ? | 3 | 14% | ? | -13%
COc1ccccc1CNc1cc(-c2cccc(C#N)c2)ncn1 | nt | nt | nt | nt | 16%[0.501 µM] | nt
O=C(O)c1ccc([N+](=O)[O-])cc1-c1cc([N+](=O)[O-])ccc1C(=O)O | -15% | nt | -1 | 1%[57 µM] | nt | nt
CCN(CC)CCOC(=O)c1ccc(NC(=O)Cn2ncc3c([nH]c4ccc(C)cc43)c2=O)cc1 | -8% | 3%[57.1 µM] | nt | 27% | -41%[59 µM] | nt
Cc1ccccc1Nc1nnc(-c2ccc(C)c(S(=O)(=O)N3CCN(C)CC3)c2)c2ccccc12 | -19% | -36% | nt | 4% | -27%[59 µM] | nt
COC(=O)c1cc(=O)n(CCc2ccc(OC)c(OC)c2)c(=Nc2ccc(F)c(Cl)c2)s1 | ? | ? | -2 | -6% | 25µM* | nt
Cc1ccc(C)c(Nc2nnc(-c3ccc(C)c(S(=O)(=O)NCC4CCCO4)c3)c3ccccc23)c1 (stereo not given) | -11% | -17% | nt | 25% | -28%[59 µM] | nt
CCOC(=O)c1ccc(N2CCN(c3ccccc3OC)CC2)c(NC(=O)Nc2ccc(CC)cc2)c1 | ? | -21% | nt | 27% | ? | nt
COc1ccc(OC)c(NC(=O)c2c(C)oc3ncnc(N4CCOCC4)c23)c1 | -19% | -14%[57.1 µM] | nt | 19% | -42%[59 µM] | nt
O=C1N/C(=N/O)S/C1=C/c1cccc([N+](=O)[O-])c1 | -18% | nt | -23 | 6% | -37% | nt
O=C(NCC1CC1)c1ccc2nc(-c3ccoc3)c(-c3ccoc3)nc2c1 | -28%[57.1 µM] | nt | nt | 10%[57 µM] | nt | nt
COc1ccccc1/C=C(/C(=O)OCC(=O)Nc1ccc(N(C)C)cc1)c1ccccc1 | ? | 10µM* | 4 | ? | 10µM* | ?
CCOc1ccc(NC(=O)c2ccc(-c3nc(COc4ccccc4)c(C)o3)cc2)cc1 | -12% | -2% | nt | 16% | -3%[59 µM] | nt
Cc1cc(C(=O)CN2CCCC2)c(C)n1-c1ccc(Cl)cc1 | -33% | -39% | 3 | 5% | 50µM* | nt
Cc1cc(Nc2cccc(C(F)(F)F)c2)nc2ccc(NC(=O)Cc3ccc(Cl)cc3)cc12 | 9% | 5% | nt | 31% | 7%[59 µM] | nt
SMILES | JMJD2A Tudor inh | BAZ2B inh | PI5P4Ka inh | HP1b chromo inh | G9a block | L3MBTL1 inh
Cc1ccc(C)c(N2CCN(C(=O)Cn3ncc4c([nH]c5ccc(C)cc54)c3=O)CC2)c1 | 25% | -11% | -2 | 35% | 71µM* | nt
Cn1nnnc1SCCNCc1cccc2ccccc12 | -24% | 4% | nt | 14% | 50µM* | 7%
COc1ccc2cc3cc(C(=O)NCCc4ccccc4)sc3nc2c1Cl | -10% | -2% | nt | 20%[57 µM] | -2%[59 µM] | nt
CC(C)(C)C1CCc2c(sc3nc(-c4cc5cc(Br)ccc5oc4=O)[nH]c(=O)c23)C1 (stereo not given) | 3% | -24% | nt | 21% | -7%[59 µM] | nt
C/C=C/C(=O)[C@@H](C)[C@@H](/C=C/C[Si](C)(C)C)c1ccccc1 | -12% | nt | nt | 32% | nt | nt
Cc1ccc(S(=O)(=O)N2CCN(CC(=O)N/N=C/c3ccc(C)o3)CC2)cc1 | -29% | -3% | -2 | 19% | ? | 1%
NC(=O)CC[C@@H]1NC(=O)[C@H](CO)NC(=O)c2cc([N+](=O)[O-])cc(I)c2OCC[C@@H](C(N)=O)NC1=O | -29% | -5% | -2 | 17% | 45µM* | 5%
Cc1ccc(-c2nnc(Nc3ccc(Br)cc3)c3ccccc23)cc1S(=O)(=O)N1CCN(C)CC1 | ? | ? | nt | 32% | -32%[59 µM] | nt
Cc1ccc(N=C2CSC(=O)N2)cc1 | -8% | -5% | 4 | 37% | 0% | -10%
CC(C)CN(Cc1c(O)ccc2ccccc12)CC(C)C | -15% | ? | -3 | 14% | nt | -7%
Clc1cc(Br)ccc1OCCCn1ccnc1 | 22µM* | 50µM* | 2 | ? | ? | -6%
CCOc1ccc(-n2cc(-c3ccccc3)c3c(=O)[nH]cnc32)cc1 | ? | ? | 0 | ? | 45µM* | nt
CCn1cnc2c(=O)oc3ccc(S(=O)(=O)N4CCN(c5cc(C)ccc5C)CC4)cc3c21 | -14% | 3% | nt | 3% | 3%[59 µM] | nt
COc1ccc(-c2nn(C)c3sc(C(=O)N4CCN(c5cc(Cl)ccc5C)CC4)cc23)cc1OC | -36% | nt | nt | 8% | ? | nt
Cc1cn(C)c(CC(=O)N2CCN(c3ccccc3F)CC2)c1C(=O)O | -11% | -5% | nt | 17% | -3%[59 µM] | nt
O=C(c1cc(Br)ccc1O)N(Cc1ccco1)Cc1cccs1 | -28%[57.1 µM] | nt | nt | -3%[57 µM] | nt | nt
COc1ccc(-c2nn(-c3ccccc3)cc2/C=C2/SC(=S)N(CCC(=O)O)C2=O)c(C)c1 | 25µM* | 50µM* | -8 | ? | 40µM* | -24%
O=C(c1cccc(S(=O)(=O)N2CCOCC2)c1)N1CCN(Cc2ccc3c(c2)OCO3)CC1 | -11% | -26% | -1 | 15% | 40µM* | -6%
CCN(CC)c1ccc(NC(=O)c2sc3nc(-c4ccccc4)cn3c2C)cc1 | 28µM* | 7.9µM* | nt | -37%[57 µM] | 5µM* | nt
CCOC(=O)C1=C(C)NC2=C(C(=O)c3ccccc32)C1c1ccc([N+](=O)[O-])o1 (stereo not given) | 22µM* | 11µM* | -15 | 50µM* | nt | -28%
CC(=O)c1cccc(NC(=O)C(CC(C)C)NS(=O)(=O)c2ccc3c(c2)CCN3C(C)=O)c1 (stereo not given) | -13% | nt | nt | 29% | -44%[59 µM] | nt
CCOC(=O)CSc1nc2c(sc3ccccc32)c(=O)n1CCO | 56µM* | -20% | nt | -35% | 2%[59 µM] | nt
Cc1ccc(C)c(-n2c(-c3ccc4c(c3)OCO4)n[nH]c2=S)c1 | 25µM* | ? | nt | -6% | 4µM* | -9%
